Experimental data reported in article PMC4336329 (PLoS ONE, 2015).
Hit rate of the full screen: of about 310,000 compounds, about 14,000 (4.5%) showed an effect of 50% or more. Effects have a minus sign here. The entries come from a sample that favours strong results as a whole. Where a SMILES comes first, the peptide text is derived from it. The star is where a group is joined. PhAc = O=C(Cc1ccccc1)*; OBn = c1ccc(CO*)cc1

Target: human ether-à-go-go-related gene (hERG) potassium channel (human, UniProt Q12809)
Assay: primary screen, population patch clamp on CHO cells stably expressing hERG; higher = less effect of the substance
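Note: peak tail current of the secondary pulse compared with the same well before compound.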

Chain of human ether-à-go-go-related gene (hERG) potassium channel (Q12809 whole entry, looked up): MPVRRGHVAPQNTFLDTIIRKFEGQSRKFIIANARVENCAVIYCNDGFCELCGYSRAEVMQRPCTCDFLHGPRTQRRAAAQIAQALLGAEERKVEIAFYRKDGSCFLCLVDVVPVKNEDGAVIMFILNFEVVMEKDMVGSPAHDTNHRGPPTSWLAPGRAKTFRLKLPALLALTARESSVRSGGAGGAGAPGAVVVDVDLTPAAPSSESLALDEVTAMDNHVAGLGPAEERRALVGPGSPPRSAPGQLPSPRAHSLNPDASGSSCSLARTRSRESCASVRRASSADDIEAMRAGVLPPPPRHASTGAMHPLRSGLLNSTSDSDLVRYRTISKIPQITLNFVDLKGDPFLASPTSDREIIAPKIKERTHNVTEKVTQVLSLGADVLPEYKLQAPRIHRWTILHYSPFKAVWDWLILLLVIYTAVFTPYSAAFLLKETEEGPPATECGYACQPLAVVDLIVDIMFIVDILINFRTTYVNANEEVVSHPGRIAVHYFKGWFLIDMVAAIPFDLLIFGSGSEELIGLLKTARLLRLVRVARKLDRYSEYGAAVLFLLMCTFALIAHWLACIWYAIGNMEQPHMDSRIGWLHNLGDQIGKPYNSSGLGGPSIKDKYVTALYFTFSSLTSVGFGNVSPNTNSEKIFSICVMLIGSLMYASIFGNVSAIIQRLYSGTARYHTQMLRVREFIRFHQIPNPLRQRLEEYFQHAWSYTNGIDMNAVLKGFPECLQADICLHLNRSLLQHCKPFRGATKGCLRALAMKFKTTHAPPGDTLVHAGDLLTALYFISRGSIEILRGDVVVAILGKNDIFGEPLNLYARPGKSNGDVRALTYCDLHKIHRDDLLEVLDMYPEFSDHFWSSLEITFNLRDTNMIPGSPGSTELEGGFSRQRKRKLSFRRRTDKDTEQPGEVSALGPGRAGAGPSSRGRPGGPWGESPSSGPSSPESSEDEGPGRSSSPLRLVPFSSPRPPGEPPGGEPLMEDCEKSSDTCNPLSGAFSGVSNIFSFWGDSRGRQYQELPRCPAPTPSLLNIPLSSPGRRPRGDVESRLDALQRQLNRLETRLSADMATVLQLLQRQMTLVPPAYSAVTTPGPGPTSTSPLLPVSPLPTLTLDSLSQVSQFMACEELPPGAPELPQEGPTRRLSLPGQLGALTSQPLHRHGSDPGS

Row | Compound | hERG current change (%, negative = inhibition) at 10uM [%]
1 | CCC(C)(C)NC(=O)C(c1ccc(F)cc1)N(Cc1cccc(OC)c1)C(=O)c1cnccn1 (stereo not shown) | 9.72
2 | CCN(CC)S(=O)(=O)c1ccc(C)c(NC(=S)NNC(=O)C2CC2)c1 | 11.1
3 | Cc1c(N2CCCC2)cc2c(c1NC(=O)c1ccccc1Cl)C(C)(C)CC2(C)C | -25.6
4 | COc1ccc(NC(=O)N2CCN(S(=O)(=O)c3ccc(F)cc3)CC2)c(OC)c1 | -6.4
5 | CC(C)c1nc(N2CCOCC2)c(C#N)c2c1COC(C)(C)C2 | 9.56
6 | O=S(=O)(N/N=C/c1ccc(N2CCOCC2)cc1)c1ccc(Br)cc1 | 15.1
7 | COc1coc(C(O)CN)cc1=O (stereo not shown) | 4.57
8 | OCCC1CN(Cc2cccn2-c2nccs2)CCN1Cc1ccccc1 (stereo not shown) | -69.3
9 | CCOc1ccc(N2CC(C(=O)N3CCc4ccccc43)CC2=O)cc1 (stereo not shown) | -47.6
10 | COc1cc(/C=N/NC(=O)c2nnn(-c3nonc3N)c2C(C)C)ccc1OCc1ccc(F)cc1 | 31.1
11 | CN1CCN(C(c2ccc(F)cc2)c2nnnn2Cc2cccs2)CC1.Cl (stereo not shown) | -21
12 | CC(C)c1ccc(OCCCCN2CCCCC2)cc1.O=C(O)C(=O)O | -58.8
13 | COc1ccc(C2CC(c3ccc(Cl)cc3Cl)Nc3nc(N)nn32)cc1OC (stereo not shown) | -18.7
14 | Nc1ncc([N+](=O)[O-])c(Oc2ccccc2F)n1 | 24.7
15 | CC(=O)c1cccc(NC(=O)c2ccc(-c3ccccc3[N+](=O)[O-])o2)c1 | -17.4
16 | COCCCNC(=O)CC(NS(=O)(=O)c1ccc(Cl)cc1)c1ccc(OC)cc1 (stereo not shown) | -0.0404
17 | CN(Cc1ccccc1)C(=O)c1c[nH]c2ccc(S(=O)(=O)N3CCOCC3)cc2c1=O | 3.03
18 | O=C(O)C1CC1(c1ccccc1)c1ccccc1 (stereo not shown) | 17.7
19 | CCC(=O)N(Cc1cc2ccc(C)cc2n2nnnc12)C1CCCCC1 | -32.3
20 | O=C(NCc1cccc(C(F)(F)F)c1)c1ccc(=O)[nH]c1 | 22.5
21 | COc1ccc(N2CCN(CCCNC(=O)C(=O)c3c(C)[nH]c4ccccc34)CC2)cc1 | -53.3
22 | Cc1ccc(N(CCC(=O)N2CCOCC2)S(=O)(=O)c2ccccc2)cc1 | -8.57

Row | Compound | hERG current change (%, negative = inhibition) at 10uM [%]
23 | COc1ccc(C2N(Cc3ccccc3)CCN2Cc2ccccc2)cc1[N+](=O)[O-] | -29.9
24 | COc1ccc(Cl)cc1NC(=O)CN(C)C(=O)CCC(=O)c1cc(C)sc1C | -29.5
25 | CN(c1ccccc1C(=O)Nc1cccc(Br)c1)S(=O)(=O)c1ccccc1 | -5.01
26 | CCCNC(=O)Cc1ccsc1 | 9.93
27 | CN1CCN(C(=O)/C(=C\c2cccs2)NC(=O)c2cccs2)CC1 | -72.5
28 | CCOC(=O)c1c(C)c(C(=O)NCCN2CCOCC2)c(C)n1C | 15.1
29 | COc1ccc(-n2cc(CN3CCCC3)c(-c3cccc(F)c3)n2)cc1 | -57
30 | Cc1cc(C(=O)Nc2c(C)nn(Cc3ccc(Cl)cc3)c2C)no1 | -15.4
31 | CNC(=S)N1C2CCCC1CC(NC(=O)c1ccc(F)cc1)C2 (stereo not shown) | 6.93
32 | CCOC(=O)C1CCN(Cc2cnc(Oc3ccc(N)cc3)s2)CC1 | -10.6
33 | O=C(CSc1ccc2nnc(-c3ccccc3)n2n1)N1CCCCC1 | -59.7
34 | O=C(CCCN1C(=O)c2ccccc2C1=O)N1CCC(c2ccccc2)C1 (stereo not shown) | -58.6
35 | COCCN(C(=O)C1CC1)c1nnc(-c2cccc(C)c2)s1 | -6.82
36 | O=C(COc1ccc2c(-c3ccccc3)cc(=O)oc2c1)NCCCn1ccnc1 | -48.7
37 | O=C(O)c1ccc(Cl)c(S(=O)(=O)Nc2ccc(OCc3ccccc3)cc2)c1 | 7.79
38 | CCc1ccc(NC(=S)N(CCCN2CCOCC2)Cc2ccco2)cc1 | -12.6
39 | Cc1ccc2cc(CNC(C)(C)C)c(=O)[nH]c2c1 | -19
40 | CCCOc1ccc(C2=CSC3=NCCN23)cc1Cl | -67.8
41 | O=C(CNC(=O)Cc1ccccc1)NCC(=O)OCc1ccccc1 (PhAc-Gly-Gly-OBn) | 12.4
42 | COC(=O)c1cc(C(=O)OC)cc(-n2c(C)cc(C(=O)CC#N)c2C)c1 | -31.2
43 | CCN1CCCC1CNC(=O)c1cn(CC)c2ccc(S(=O)(=O)N3CCCCCC3)cc2c1=O (stereo not shown) | -66.5
